Laboratory results published in PubChem BioAssay AID1159580 (chemical genetic matrix, 2015).
The campaign covered roughly 5,500 compounds. About 2,000 (36%) were called active. Roughly 18% stayed inconclusive and do not appear here. Rule as the data show it: active = normalized growth mostly below about 0.91 (no sharp cut-off); inconclusive = no clear call, values can overlap the other calls; inactive = mostly above about 0.92. This is one part of the list.

Assay: chemical genetic growth profiling, strain panel (AID 1159580);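 also: tested at 20 µM; growth read once vehicle control cultures reached saturation at 30 °C; 1 = growth at the plate median or of vehicle wells; lower values mean less growth of the strain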
Details: S. cerevisiae deletion strains, growth OD

Measured: normalized growth

COc1cc(S(C)=O)ccc1-c1nc2ncccc2[nH]1 (stereo not drawn)
inactive: locus YAL013W, strain DEP1, stronger effect = lower value 1.01 | locus YAL021C, strain ccr4, stronger effect = lower value 0.936 | locus YAL026C, strain drs2, stronger effect = lower value 0.994 | locus YAL030W, strain snc1, stronger effect = lower value 0.976 | locus YBL061C, strain skt5, stronger effect = lower value 0.984 | locus YBR009C, strain hhf1, stronger effect = lower value 0.956 | locus YBR021W, strain FUR4, stronger effect = lower value 0.994 | locus YBR023C, strain chs3, stronger effect = lower value 0.98 | locus YBR171W, strain sec66, stronger effect = lower value 0.977 | locus YBR229C, strain ROT2, stronger effect = lower value 1.01 | locus YBR231C, strain swc5, stronger effect = lower value 1.01 | locus YBR279W, strain paf1, stronger effect = lower value 0.981 | locus YCL011C, strain gbp2, stronger effect = lower value 0.969 | locus YCL016C, strain dcc1, stronger effect = lower value 0.959 | locus YCL029C, strain bik1, stronger effect = lower value 0.985 | locus YCL061C, strain MRC1, stronger effect = lower value 0.984 | locus YCL069W, strain vba3, stronger effect = lower value 0.967 | locus YCR088W, strain abp1, stronger effect = lower value 0.981 | locus YDL005C, strain med2, stronger effect = lower value 0.966 | locus YDL035C, strain GPR1, stronger effect = lower value 1 | locus YDL040C, strain nat1, stronger effect = lower value 0.969 | locus YDL074C, strain BRE1, stronger effect = lower value 1.04 | locus YDL101C, strain DUN1, stronger effect = lower value 0.994 | locus YDL134C, strain PPH21, stronger effect = lower value 1.01 | locus YDL185W, strain tfp1, stronger effect = lower value 0.98 | locus YDL192W, strain arf1, stronger effect = lower value 0.985 | locus YDR001C, strain nth1, stronger effect = lower value 0.963 | locus YDR069C, strain doa4, stronger effect = lower value 0.958 | locus YDR101C, strain arx1, stronger effect = lower value 0.999 | locus YDR137W, strain rgp1, stronger effect = lower value 0.973 | locus YDR150W, strain NUM1, stronger effect = lower value 0.979 | locus YDR159W, strain sac3, stronger effect = lower value 0.96 | locus YDR162C, strain NBP2, stronger effect = lower value 1 | locus YDR195W, strain ref2 0.935 | locus YDR297W, strain sur2, stronger effect = lower value 0.974 | locus YDR318W, strain mcm21, stronger effect = lower value 0.997 | locus YDR334W, strain swr1, stronger effect = lower value 0.97 | locus YDR335W, strain msn5, stronger effect = lower value 0.96 | locus YDR388W, stronger effect = lower value 0.996 | locus YDR392W, strain spt3, stronger effect = lower value 0.848 | locus YDR502C, strain sam2, stronger effect = lower value 0.984 | locus YEL003W, strain gim4, stronger effect = lower value 0.98 | locus YEL037C, strain rad23, stronger effect = lower value 0.975 | locus YEL061C, strain CIN8 (second series), stronger effect = lower value 0.972 | locus YEL061C, strain CIN8, stronger effect = lower value 1 | locus YER015W, strain faa2, stronger effect = lower value 0.982 | locus YER016W, strain bim1, stronger effect = lower value 0.978 | locus YER110C, stronger effect = lower value 0.992 | locus YER111C, strain swi4, stronger effect = lower value 0.972 | locus YER155C, strain BEM2 (second series), stronger effect = lower value 0.994 | locus YER155C, strain BEM2, stronger effect = lower value 0.978 | locus YER167W, strain BCK2, stronger effect = lower value 1.01 | locus YFR010W, strain ubp6, stronger effect = lower value 0.974 | locus YGL078C, strain dbp3, stronger effect = lower value 0.993 | locus YGL086W, strain mad1, stronger effect = lower value 0.995 | locus YGL167C, strain pmr1, stronger effect = lower value 0.941 | locus YGL173C, strain kem1, stronger effect = lower value 0.99 | locus YGL227W, strain vid30, stronger effect = lower value 0.982 | locus YGL240W, strain doc1, stronger effect = lower value 0.999 | locus YGL248W, strain PDE1, stronger effect = lower value 0.995 | locus YGL253W, strain hxk2, stronger effect = lower value 0.987 | locus YGR078C, strain PAC10, stronger effect = lower value 1.02 | locus YGR135W, strain pre9, stronger effect = lower value 0.983 | locus YGR229C, strain SMI1, stronger effect = lower value 1.02 | locus YGR252W, strain gcn5, stronger effect = lower value 1.01 | locus YHR013C, strain ard1, stronger effect = lower value 0.929 | locus YHR027C, strain rpn1, stronger effect = lower value 0.97 | locus YHR030C, strain SLT2, stronger effect = lower value 0.984 | locus YHR079C, strain IRE1 (second series), stronger effect = lower value 0.997 | locus YHR094C, strain hxt1, stronger effect = lower value 0.99 | locus YHR129C, strain ARP1, stronger effect = lower value 1 | locus YHR142W, strain chs7, stronger effect = lower value 0.943 | locus YHR200W, strain rpn10, stronger effect = lower value 0.991 | locus YIL066C, strain RNR3, stronger effect = lower value 0.995 | locus YIL073C, strain SPO22, stronger effect = lower value 0.943 | locus YIL125W, strain kgd1, stronger effect = lower value 0.999 | locus YIR030C, strain dcg1, stronger effect = lower value 0.988 | locus YJL092W, strain hpr5, stronger effect = lower value 0.98 | locus YJL095W, strain BCK1 (second series), stronger effect = lower value 0.972 | locus YJL095W, strain BCK1, stronger effect = lower value 1.03 | locus YJL115W, strain asf1, stronger effect = lower value 0.972 | locus YJL129C, strain trk1, stronger effect = lower value 0.966 | locus YJL134W, strain LCB3, stronger effect = lower value 1.01 | locus YJL154C, strain vps35, stronger effect = lower value 0.972 | locus YJL164C, strain tpk1, stronger effect = lower value 0.941 | locus YJL166W, strain qcr8, stronger effect = lower value 0.984 | locus YJL168C, strain set2, stronger effect = lower value 1 | locus YJL187C, strain SWE1 (second series), stronger effect = lower value 0.989
